Experimental data as given in PubChem BioAssay (NCI).
Compounds without any hit were thinned out: in the full panel of roughly 79,000, 15% have a hit. No stated cut-off is given here; in the data, active means growth inhibition above about 70%; inactive means the rest.

Tests used:
[1] = NCI Yeast Anticancer Drug Screen. Data for the rad50 strain (AID 155);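 further: 0% = growth of vehicle-only cultures of the same strain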; settings: S. cerevisiae rad50 strain growth inhibition; at 50.0 µM; active compounds read high
How it was run: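 Yeast carrying a defined DNA repair defect were exposed to test compounds, and growth was compared with vehicle-treated controls to give percent inhibition.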

[2] = NCI Yeast Anticancer Drug Screen. Data for the mec2-1 strain (AID 157); settings: S. cerevisiae mec2-1 strain, at 50.0 µM, active compounds read high
How it was run: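 Cells of the genetically defined mec2-1 yeast strain are incubated with test compound. Inhibition of growth is calculated against vehicle-treated controls.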

[3] = NCI Yeast Anticancer Drug Screen. Data for the sgs1 mgt1 strain (AID 161);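 further: 0% = growth of cultures given vehicle only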; settings: S. cerevisiae sgs1 mgt1 strain, at 50.0 µM, active compounds read high
How it was run: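 Read-out: growth inhibition vs vehicle controls. Cells: mutant yeast strain deficient in DNA damage repair.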

[4] = NCI Yeast Anticancer Drug Screen. Data for the cln2 rad14 strain (AID 165);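 further: 0% = growth equal to vehicle treated cultures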; settings: S. cerevisiae cln2 rad14 strain, at 50.0 µM, active compounds read high
How it was run: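 The screen exposed genetically defined yeast (cln2 rad14) to test compounds and scored growth inhibition relative to vehicle-treated controls.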

[5] = NCI Yeast Anticancer Drug Screen. Data for the bub3 strain (AID 167); settings: S. cerevisiae bub3 mutant strain, at 50.0 µM, active compounds read high
How it was run: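 Compounds were applied to a genetically altered yeast strain carrying a cell-cycle control defect. Growth inhibition was scored against vehicle-treated controls.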

[6] = NCI Yeast Anticancer Drug Screen. Data for the mlh1 rad18 strain (AID 175); settings: S. cerevisiae mlh1 rad18 strain growth inhibition; at 50.0 µM; active compounds read high
How it was run: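 Compound-treated yeast growth, normalised to vehicle controls. Strain bears defined DNA repair mutations.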

Measured: growth inhibition

N#CN1CCC2CC(=O)CCC2C1 (stereo not given)
inactive: [1] 6.2% | [2] 2.95% | [3] -6.5% | [4] 5.75% | [5] 0.75% | [6] -10.6%

O=C(c1nc2ccc([N+](=O)[O-])cc2[nH]c1=O)C(O)c1ccc([N+](=O)[O-])cc1 (stereo not given)
inactive: [1] -1.9% | [2] -6.2% | [3] 12.9% | [4] 10.1% | [5] -25.4% | [6] 31.5%

CCc1nc(=S)c2cnn(-c3ccccc3)c2[nH]1
inactive: [1] 16.4% | [2] 1.1% | [3] 11.2% | [4] -33.5% | [5] 8.05% | [6] 23.6%

Cc1ccccc1C(=O)c1cc(O)ccc1O
inactive: [1] -11.2% | [2] -10.1% | [3] -1.25% | [4] -8% | [5] -16.3% | [6] -5.2%

C[n+]1c(I)ccc2ccccc21
inactive: [1] 35% | [2] 36.5% | [3] 53.4% | [4] 15% | [5] 15.9% | [6] 36.3%

O=C(Nc1ccc(Cl)cc1)Nc1nnc2nc(C(C(=O)c3cccs3)c3nc4nnc(NC(=O)Nc5ccc(Cl)cc5)n4[nH]c3=O)c(=O)[nH]n12
inactive: [1] 1.55% | [2] 12.2% | [3] 0.1% | [4] 15.8% | [5] 0.05% | [6] -13.8%

CSc1nc(=O)n(CCC#N)nc1SC
inactive: [1] 32.6% | [2] 21.9% | [3] 34.9% | [4] -7.65% | [5] 4.25% | [6] 12.2%

CC(C)=NOC(=O)Nc1ccccc1
inactive: [1] 44.4% | [2] -19.8% | [3] 14.9% | [4] -15.4% | [5] 1.7% | [6] 33.9%

O=[N+]([O-])c1cccc(N=Nc2ccccc2)c1
inactive: [1] -4.25% | [2] -10.3% | [3] -22.3% | [4] 18.7% | [5] -21.6% | [6] -0.95%

CCCC1OC(C2CC=CCC2C)OCC1CC (stereo not given)
inactive: [1] -9.25% | [2] 6.55% | [3] 2.95% | [4] -17.9% | [5] -3.45% | [6] -46%

O=c1[nH]c2c(c(=O)[nH]1)SSC2
inactive: [1] -24.4% | [2] -12.8% | [3] -39.4% | [4] -7.7% | [5] -28.4% | [6] -10.1%

O=[N+]([O-])c1ccc(S(=O)(=O)N/N=C\c2cc([N+](=O)[O-])ccc2O)cc1
inactive: [1] 11.8% | [2] -1.4% | [3] 11.2% | [4] -35.2% | [5] 1.55% | [6] 26.6%

N#C/C=C\c1ccc(C#N)cc1
inactive: [1] 28.1% | [2] -1.5% | [3] 20.3% | [4] 6.85% | [5] 25.1% | [6] 19.9%

COC(=O)C1Cc2ccc(C)cc2C1=O (stereo not given)
inactive: [1] -37.7% | [2] -4.6% | [3] -1.95% | [4] 26.1% | [5] 15.4% | [6] -4.3%

CC(=O)c1ccc(OCc2ccccc2)c(OCc2ccccc2)c1
inactive: [1] 2.45% | [2] 0.8% | [3] 22.8% | [4] 10.9% | [5] 22.1% | [6] 11.2%

O=c1[nH]c2ccccc2[nH]1
inactive: [1] -18.8% | [2] -14.9% | [3] -7.6% | [4] -28% | [5] -13.2% | [6] -14.4%

O=C(c1ccc(Br)cc1)C1SC2(C(=O)c3ccc(Br)cc3)SC(C(=O)c3ccc(Br)cc3)C(C(=O)c3ccc(Br)cc3)SC2(C(=O)c2ccc(Br)cc2)SC1C(=O)c1ccc(Br)cc1 (stereo not given)
inactive: [1] -8.8% | [2] 3.75% | [3] -17.4% | [4] -11.9% | [5] -2.95% | [6] -24.4%

Cc1[nH]n(-c2ncc(C#N)c(=O)[nH]2)c(=O)c1CCO
inactive: [1] -8.75% | [2] -34.1% | [3] -16% | [4] -31.9% | [5] -11.8% | [6] -71.3%

O=C(CCCN1CCC(O)(c2ccc(Cl)cc2)CC1)c1ccc(N2CCC(O)CC2)cc1
inactive: [1] 0.8% | [2] -2.05% | [3] -0.65% | [4] -44.6% | [5] 4.4% | [6] 1.1%

COc1ccccc1NC(=O)C1=C(C)NC(C)=C(C(=O)Nc2ccccc2OC)C1c1ccccc1OC
inactive: [1] 15.2% | [2] -6.65% | [3] -26.8% | [4] 17.1% | [5] 0.35% | [6] 1.85%

CCCC(C)C(=O)O (stereo not given)
inactive: [1] 23.1% | [2] -1.95% | [3] 4% | [4] 23.1% | [5] 28.8% | [6] 19.9%

c1cc2c3c(cccc3c1)N=S=N2
inactive: [1] 25.4% | [2] -7.45% | [3] 10.1% | [4] -62.6% | [5] 20.9% | [6] 12.2%

CCn1ncc2c1nc(-c1ccccc1)c[n+]2[O-]
inactive: [1] 17.1% | [2] 4% | [3] -34.5% | [4] -12.4% | [5] -44.9% | [6] -52%

N/N=C(\N)N(Cc1ccccc1)c1ccccc1
inactive: [1] 10.3% | [2] 25.7% | [3] 2.85% | [4] -11.6% | [5] -2.6% | [6] 4.75%

COC(=O)c1cc(-c2ccc(N)cc2)c2c(=O)n(-c3ccccc3)[nH]c2n1
inactive: [1] 26.1% | [2] 19% | [3] 30.9% | [4] -0.65% | [5] -1.4% | [6] 6.45%

c1ccc(CC/C(=N/N=C(\CCc2ccccc2)c2ccccc2)c2ccccc2)cc1
inactive: [1] 10.7% | [2] 8.05% | [3] -13.3% | [4] -8.75% | [5] -3% | [6] 7.6%

C=CCN(CC=C)P(=O)(N(CC=C)CC=C)N(CC=C)CC=C
inactive: [1] 22.3% | [2] 8.9% | [3] 16.4% | [4] 0.15% | [5] 17.6% | [6] 21.4%

Cc1cccc(NC(=O)Oc2ccc(Nc3ccccc3)cc2)c1
inactive: [1] 6.6% | [2] 38.5% | [3] 40.2% | [4] 12.3% | [5] 62% | [6] 50.4%

CC1CCCN(C(=O)Nc2ccc([N+](=O)[O-])cc2)C1 (stereo not given)
inactive: [1] 41.1% | [2] 31.3% | [3] 61.9% | [4] 25.8% | [5] 59.4% | [6] 43.8%

C/C(CC(O)(C(F)(F)F)C(F)(F)F)=N\N
inactive: [1] -31.9% | [2] -49.8% | [3] -20.4% | [4] -7.6% | [5] -4.5% | [6] -23.4%

Cc1cccc2c3c(ccc12)C(=O)OC3=O
inactive: [1] -0.3% | [2] -2.85% | [3] 4.1% | [4] -22.3% | [5] -6.5% | [6] 4.25%

CC(NS(=O)(=O)c1ccccc1)C(N)=O (stereo not given)
inactive: [1] 2.75% | [2] 2.1% | [3] 3.55% | [4] -11.2% | [5] 6.95% | [6] -2.4%

COc1ccc(N2C(=O)CC(c3c[nH]c4ccccc34)C2=O)cc1 (stereo not given)
inactive: [1] -29.2% | [2] -37.1% | [3] 1.05% | [4] 6.9% | [5] 13.8% | [6] -22.2%

CC(C)(O)c1cc(Cl)ccc1Sc1ccccc1
inactive: [1] -20.6% | [2] -15.2% | [3] -8.85% | [4] 13.7% | [5] 4.85% | [6] -8.2%

Clc1ccc(C2SCCS2)c(Cl)c1
inactive: [1] 56.8% | [2] 28.2% | [3] 59.1% | [4] 31.8% | [5] 33.8% | [6] 38.5%

O=C1CSC(=S)N1.[Cu+2]
inactive: [1] -7.9% | [2] -9.5% | [3] 7.7% | [4] -7.65% | [5] -4.5% | [6] 4.3%

COc1ccc(/C=C2\N=C(c3ccc(N)cc3)OC2=O)cc1OC
inactive: [1] 10.1% | [2] -0.05% | [3] 13.2% | [4] 20.1% | [5] 10.3% | [6] 19.9%

COc1ccccc1NC(=O)C(/C=N/C(N)=S)=C(\C)O
inactive: [1] -20.1% | [2] -6.5% | [3] -33.1% | [4] 7.6% | [5] -3.65% | [6] -14.4%

OCCN(CCO)C(Cc1ccccc1)Cc1ccccc1
inactive: [1] -7.9% | [2] -9.95% | [3] -1.7% | [4] -11.1% | [5] 26.4% | [6] -22.9%

OCCSCCCCCCSCCO
inactive: [1] 6.95% | [2] 1.7% | [3] 5.85% | [4] 10.6% | [5] 2.7% | [6] 5.8%
